{"source": "ChEMBL document CHEMBL3433997", "about": "“St. Jude Leishmania screening dataset” (2016)", "note": "Where “and” joins values, the source holds several entries; their conditions need not be identical. Equal values may be shown once.", "data": [{"molecular_target": "Glucose transporter (Leishmania mexicana) (UniProt O61059)", "assay": "ST_JUDE_LEISH: Cytotoxicity at 2uM final concentration against transgenic Leishmania Mexicana promastigotes LmGT2 that are glucose transport deficient and complemented with the L. Mexicana glucose transporter 2. Activity is measured by DNA content using SYBR green in vitro", "format": "functional", "values": [{"smiles": "CCC(C)NC(=O)CN1CN(c2ccccc2)C2(CCN(C(=O)c3ccc(C(C)(C)C)cc3)CC2)C1=O", "note": "(centres undefined)", "inhibition": "1.7%"}, {"smiles": "O=C(CSc1nnc(-c2ccccc2Br)[nH]1)c1c[nH]c2ccccc12", "inhibition": "1.98%"}, {"smiles": "Cc1ccnc(Nc2nc(-c3ccccn3)cs2)c1", "inhibition": "-2.74%"}, {"smiles": "N#Cc1ccc(-c2nc(CO)c(C(=O)NCCCCN3CCC(c4ccc5c(c4OCC(N)=O)CCCC5)CC3)s2)cc1", "inhibition": "1.74%"}, {"smiles": "CCOC(=O)C1=C(C)NC2=C(C(=O)CC(C)(C)C2)C1c1ccc(Cl)cc1", "note": "(centres undefined)", "inhibition": "0.29%"}, {"smiles": "CS(=O)(=O)Nc1cccc(-c2cnc3[nH]cc(-c4ccc(CCC(=O)O)cc4)c3c2)c1", "inhibition": "4.76%"}, {"smiles": "Cc1cc(=O)c(-c2ccc(Oc3cccc(C(F)(F)F)c3)cc2)c(C)[nH]1", "inhibition": "1.32% and -2.73%"}, {"smiles": "COc1cccc(-c2ccc(NC(=O)C3CCCN(Cc4cccc(OC)c4O)C3)cc2)c1", "note": "(centres undefined)", "inhibition": "-0.64%"}, {"smiles": "Cc1cccc(Cn2ccc3c4c(N)nc(N)nc4ccc32)c1", "inhibition": "81.5%"}, {"smiles": "O=C(Nc1cccc(-c2cccc(-c3nc4cc(C(F)(F)F)ccc4[nH]3)c2)c1)c1ccncc1", "inhibition": "2.56%"}, {"smiles": "COc1ccc(S(=O)(=O)N2CCCc3ccc(Br)cc32)cc1N1CCN(C(=O)C(Cl)(Cl)Cl)CC1", "inhibition": "1.28%"}, {"smiles": "Cc1cc(N2CCC(NS(=O)(=O)c3ccc(F)cc3)CC2)nc(Nc2cccc(C#N)c2)n1", "inhibition": "41%"}, {"smiles": "CCC(C)NC(=O)Nc1ccc(-c2cccc(-c3nc4cccc(C)c4[nH]3)c2)cc1", "note": "(centres undefined)", "inhibition": "-0.8%"}, {"smiles": "CCOC(=O)c1ccc(NC(=O)Nc2ccc(-c3cccc(-c4nc5cccc(C)c5[nH]4)c3)cc2)cc1", "inhibition": "-0.76%"}, {"smiles": "CC(Oc1cccc(Cl)c1)C(=O)N1CCc2ccccc21", "note": "(centres undefined)", "inhibition": "-1.29%"}, {"smiles": "COc1ccc(NC2=C(c3ccccc3)C(=O)c3ccccc32)cn1", "inhibition": "3.49%"}, {"smiles": "CN(C)C=Nc1ccc(OCCCCCCOc2ccc(N=CN(C)C)cc2)cc1", "inhibition": "2.37%"}, {"smiles": "COc1ccc2nccc([C@@H](O)CN3CCC(NCCOc4cccc(C(F)(F)F)c4Cl)CC3)c2c1", "inhibition": "6.66%"}, {"smiles": "CC1CCCCN1Cc1cccc(-c2c[nH]c3nc(NC4CCCC4)ncc23)c1", "note": "(centres undefined)", "inhibition": "6.08%"}, {"smiles": "CN(C)CCCNCc1cn(S(=O)(=O)c2ccccc2Cl)c2ccccc12", "inhibition": "7.6%"}, {"smiles": "CCNc1cc(C(=O)N[C@@H](Cc2ccccc2)[C@H](O)CN[C@@H]2CCc3ccccc32)cc(N2CCCC2=O)c1", "inhibition": "2.15%"}, {"smiles": "CCOc1cc2c(cc1S(=O)(=O)c1ccc(COc3ccc(C(F)(F)F)cc3)cc1)CCN(C)CC2", "inhibition": "1.18%"}, {"smiles": "CCn1c(-c2nonc2N)nc2c(-c3cccc(NC(=O)Nc4cccc(C(F)(F)F)c4)c3)ncc(OCCCN)c21", "inhibition": "0.62%"}, {"smiles": "CC(=NNC(N)=O)C1=C(O)C(c2ccccc2)N(C2CCCCC2)C1=O", "note": "(centres undefined)", "inhibition": "-0.27%"}, {"smiles": "CC(C)(C)c1cc(C(=O)N2CCN(c3nccnc3C#N)CC2)n(Cc2ccccc2)n1", "inhibition": "1.02%"}, {"smiles": "CN1CCN(C(C(=O)NCc2cc(Cl)cc(Cl)c2)c2ccccc2-c2ccsc2)CC1", "note": "(centres undefined)", "inhibition": "4.6%"}, {"smiles": "COc1ccc(C)cc1NC(=O)CSc1nc2cccnc2n1C1CCCCC1", "inhibition": "3.28%"}, {"smiles": "COc1ccc(NC(=O)NC2CCN(c3ccnc4cc(Cl)ccc34)C2)cc1", "note": "(centres undefined)", "inhibition": "1.86%"}, {"smiles": "CC1(C)NC(N)=NC(=N)N1OCCCOc1cccc2ccccc12", "inhibition": "45.4%"}, {"smiles": "Oc1cccc(Nc2ccnc3cc(-c4nccs4)ccc23)c1", "inhibition": "16.1%"}, {"smiles": "Oc1ccc(CCCNc2nc(NCc3cccc4ccccc34)nc(N3CCNCC3)n2)cc1", "inhibition": "0.63%"}, {"smiles": "COc1ccc2nc(C)cc(Nc3ccc(Cl)c(Cl)c3)c2c1", "inhibition": "17.3%"}, {"smiles": "COc1cc2nc(N3CC(C)N(C(=O)Cc4ccc(-c5ccccc5)cc4)C(C)C3)nc(N)c2cc1OC", "note": "(centres undefined)", "inhibition": "3.8%"}, {"smiles": "Nc1nc(Nc2cccc(Cl)c2)ncc1C(=O)NCc1ccncc1", "inhibition": "8.62%"}, {"smiles": "COc1cc2c(cc1OC)C(c1ccc(Br)cc1)CN(C)CC2", "note": "(centres undefined)", "inhibition": "4.35%"}, {"smiles": "CCC(CC)N1C(=O)C(c2ccccc2)(c2ccccc2)N=C1N", "inhibition": "1.61%"}, {"smiles": "COc1ccc2[nH]c3ccccc3c(=O)c2c1", "inhibition": "6.72%"}, {"smiles": "CCCCCCN1CCCN(Cc2ccc(C(=O)Nc3ccc(CC)cc3)cc2)CC1", "inhibition": "10.6%"}, {"smiles": "Nc1nc2c(ncn2OC[C@H]2COP(=O)(O)CO2)c(=O)[nH]1", "inhibition": "-1.54%"}]}]}
